High-throughput results: PubChem, National Center for Advancing Translational Sciences (NCATS)
LmPK inh: inhibitors of Leishmania mexicana pyruvate kinase | purified LmPK, Kinase-Glo ATP luminescence, 1 h | Potency, µM (top dose mostly 57.5 µM), inactives show top-dose activity change, negative = inhibition, usual class: inhibitors | 0.37% of 290,000 active; note: potency is the fitted concentration of half-maximal effect; % is set by controls: 0 for no effect and ±100 for the full control effect
Target sequence (Q27686 whole entry, looked up): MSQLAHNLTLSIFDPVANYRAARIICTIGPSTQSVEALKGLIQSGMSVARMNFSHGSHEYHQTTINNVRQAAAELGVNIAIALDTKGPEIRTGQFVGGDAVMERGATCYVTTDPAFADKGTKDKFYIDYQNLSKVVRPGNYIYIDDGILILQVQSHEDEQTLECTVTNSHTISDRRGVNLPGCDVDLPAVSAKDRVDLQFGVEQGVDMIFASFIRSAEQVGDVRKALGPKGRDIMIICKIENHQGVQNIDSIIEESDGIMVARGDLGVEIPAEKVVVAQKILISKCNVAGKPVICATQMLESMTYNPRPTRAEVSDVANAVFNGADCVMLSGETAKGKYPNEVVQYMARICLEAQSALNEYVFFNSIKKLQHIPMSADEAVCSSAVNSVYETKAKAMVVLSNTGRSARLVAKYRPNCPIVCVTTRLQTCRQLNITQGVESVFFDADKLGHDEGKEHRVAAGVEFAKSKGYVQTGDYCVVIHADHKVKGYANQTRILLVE
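Purified LmPK (0.1 nM) converted ADP (0.1 mM) to ATP with PEP (0.5 mM) in imidazole buffer pH 7.2 with KCl and MgCl2, 1 h at room temperature. ATP was read by Kinase-Glo luminescence; data normalized to uninhibited and no-enzyme controls.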
Pf growth 96h: P. falciparum growth inhibition at 96 hour, primary screen for plastid delayed-death inhibitors; P. falciparum luciferase reporter growth, 96 h; Potency, µM (doses to about 28.7 µM), without a hit: at the highest dose activity change, negative = inhibition, actives largely listed as inhibitors; 6.9% of 320,000 active; note: potency is the fitted concentration of half-maximal effect; % is set by controls: 0 for no effect and ±100 for the full control effect
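Erythrocytes infected with luciferase-expressing P. falciparum were dispensed at 2% hematocrit and 0.05% parasitemia (final), then incubated with compounds 96 hours at 37 C in 5% CO2. Luminescence after detection reagent addition reported growth.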
Cycloheximide cs: affects cycloheximide protein synthesis inhibition readout, counter-screen; 12% of 300,000 active; max response, %; cell reporter, cycloheximide protein synthesis inhibition counterscreen; in the data active = max response mostly above about 13%, no sharp cut-off; inactive = mostly below about 14%; note: read at 38.3 µM for the half of the compounds with a filed dose; 0% is about no effect
Shiga inhibitor: Shiga toxin inhibition; Vero cells, Shiga toxin protein synthesis inhibition reporter; inhibition, % at 38.7 µM; 9.2% of 290,000 active; in the data active = inhibition mostly above about 28%, no sharp cut-off; inactive = mostly below about 43%; note: 0% is about no effect
Pf growth 48h: P. falciparum growth inhibition at 48 hours (one generation) | Potency, µM (series often up to 28.7 µM), for the others: top-dose activity change, negative = inhibition, actives largely listed as inhibitors | P. falciparum luciferase growth in erythrocytes, 48 h | 5.9% of 310,000 active; note: potency is the fitted concentration of half-maximal effect; % is set by controls: 0 for no effect and ±100 for the full control effect
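Luminescence readout; reporter = integrated firefly luciferase in P. falciparum. RBC culture at 2% hematocrit, 0.1% parasitemia final, 37 C/5% CO2; decreased signal taken as growth inhibition.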
Active calls of the source: *; i = inactive; ? = inconclusive; nt = not tested or not shown; [ ] = another dose, or the depositor's remark. This is a sample that favours compounds with a hit; in the whole collection about 22% have one here. Unless noted, calls come from the whole dose curve; as a rule, active = well fitted inhibition curve with a large enough effect; inconclusive = small, poorly fitted or top-dose-only effect, or another doubt; inactive = no such curve, though single readings can be large or run the other way.

SMILES	LmPK inh	Pf growth 96h	Cycloheximide cs	Shiga inhibitor	Pf growth 48h
Cc1c2c(nc3c(C(=O)NC4CC4)cnn13)CCCC2	-3.5%	307.0%	35.2*	112.5*	34.2%
CN=Cc1cc(-c2ccccc2)sc1O	3.9%	?	40.0*	40.4*	75.3%
CCOc1ccccc1NC(=O)c1ccc(NC(=O)c2ccco2)cc1	-0.3%	-22.2%	12.5*	50.6	2.94µM*
Cc1ccc(Nc2nnc(SCC(=O)Nc3ccc(S(=O)(=O)N4CCOCC4)cc3)s2)cc1	-0.3%	nt	49.0*	110.9*	25.6%
O=C(COc1ccc(Cl)cc1Cl)Nc1cccnc1	0.0%	20.5%	45.5*	86.3*	75.7%
COC(=O)c1ccc(NC(=O)c2cccc(OC)c2)cc1	?	-3.1%	56.5*	91.3*	40.4%
O=C(CSc1nnc(Cc2cc(=O)[nH]c(=O)[nH]2)n1-c1ccc(F)cc1)N1CCCCC1	0.4%	7.38µM*	-2.6	21.5	nt
Cc1nc(NC(=S)NC(=O)COc2ccccc2Cl)ccc1Br	-0.2%	-1.6%	0.3	13.7	29.2%
O=C(CSc1ncc(-c2ccccc2)[nH]1)Nc1ccccc1F	3.5%	-9.0%	39.5*	71.5*	107.6%
Nc1nnnn1/N=C/c1ccc(O)cc1	15.8µM*	2.08µM*	7.5	-4.6	nt
CCOC(=O)c1c(NC(=S)N2CCOCC2)sc2c1CCN(C(=O)OCC)C2	6.7%	?	-2.1	-3.7	?
CC(c1ccccc1)n1c(SCC(=O)Nc2ccccc2)n[nH]c1=O (centres undefined)	4.7%	15.9%	-4.4	-8.2	2.0%
Cn1c(SCc2ccc(F)cc2)nnc1-c1cccs1	-7.2%	4.1%	46.3*	62.3	51.5%
CN(C)C(=O)On1c(-c2ccccc2)nc2ccc(Cl)cc21	-0.5%	nt	38.8	28.2	-23.6%
COc1ccc(Cl)cc1NC(=O)CN(C)C(=O)CCC(=O)c1cc(C)sc1C	nt	?	nt	nt	19.5%
O=S1(=O)C=C(Oc2ccc(F)cc2)c2ccccc21	3.5%	75.2%	10.9*	26.7*	3.2%
COc1ccc(Nc2nc3ccccc3n2C)cc1	-8.6%	-17.7%	35.3*	40.0*	97.4%
CCOC(=O)C1(CC2CCCCO2)CCN(C(=O)NCc2ccccc2)CC1 (centres undefined)	-0.5%	?	-1.4	-3.6	1.9%
O=C(CSc1nnc(-c2ccc(Cl)s2)o1)N1CCOCC1	-2.2%	?	15.3	62.0*	18.1%
Cc1ccc(CNc2ccc3c(c2)nc(C)n3C)cc1	1.3%	?	30.2*	nt	2.1%
O=C(COc1ccc(C(=O)NCCc2ccccc2)cc1)Nc1ccccc1	4.5%	4.15µM*	-2.2	-7.6	6.7%
S=c1[nH]c(-c2ccccc2)cn1/N=C/c1ccc(Br)cc1	0.1%	?	19.7*	35.8	?
C/C(=N\NC(=O)c1ccccc1O)c1cccc(NC(=O)c2ccccc2)c1	-0.3%	?	19.0*	41.8*	?
COc1cc(/C=N/n2nnnc2N)ccc1O	2.7%	13.1µM*	-1.1	-15.0	nt
COc1ccc(NC(=O)c2cc(S(=O)(=O)N3CCS(=O)(=O)CC3)ccc2Cl)cc1	3.2%	?	6.3	-15.6	22.6%
SMILES	LmPK inh	Pf growth 96h	Cycloheximide cs	Shiga inhibitor	Pf growth 48h
CCC(=O)N1N=C(c2ccccc2)CC1c1ccccc1 (centres undefined)	0.3%	?	-2.1	1.2	?
Cc1ccc(S(=O)(=O)N2CCOCC2)cc1NC(=O)COC(=O)CCC(=O)c1ccc(F)cc1	nt	1.2%	nt	nt	23.7%
CN(C)CCC#CC(O)(c1ccccc1)c1ccccc1	0.1%	?	-2.4	-9.2	11.7µM*
O=C(Cc1ccccc1)Nc1ccc(NC(=O)c2ccco2)cc1Cl	-1.3%	9.28µM*	11.8	31.8	-10.3%
O=C(COc1ccc(F)cc1)Nc1cc(Cl)ccc1-n1cncn1	nt	-4.8%	nt	nt	?
CC(=O)C1=C(c2ccccc2)NC(=O)NC1c1ccc(O)c(Cl)c1 (centres undefined)	-1.9%	?	-2.1	-7.0	6.8%
Cc1ccc(C(=O)COC(=O)CN2C(=O)C3C4CC(C(Br)C4Br)C3C2=O)cc1 (centres undefined)	-0.6%	?	-5.5	-5.1	10.2%
COc1cccc(OCC(O)CN2CCN(C)CC2)c1 (centres undefined)	-6.8%	12.2%	-1.3	-2.8	12.4%
CN(Cc1cnn(Cc2ccccc2)c1)C(=O)CN=C1NS(=O)(=O)c2ccccc21	nt	-6.4%	nt	nt	-7.3%
Clc1ccc(-n2cnnn2)cc1	5.9%	?	-3.7	-15.2	11.3%
O=C(Nc1ccccc1)N(CCCN1CCOCC1)Cc1cc2cc3c(cc2[nH]c1=O)OCCO3	-18.7%	-19.9%	-1.0	-2.8	13.1µM*
CC(CCc1ccccc1)NC(=O)CNC(=O)c1ccccc1Br (centres undefined)	-0.6%	-8.5%	-3.0	-23.4	6.8%
O=C(Cc1ccc(Cl)cc1)NNC(=O)C1CC=CCC1C(=O)O (centres undefined)	2.5%	-15.9%	-4.0	-5.8	0.0%
O=C(c1ccccc1F)N1CCN(S(=O)(=O)c2ccc(S(=O)(=O)N3CCCCC3)cc2)CC1	0.5%	31.4%	-4.0	-8.2	14.4%
Oc1ccccc1CN(Cc1ccco1)CC(O)COCc1ccc(Cl)cc1 (centres undefined)	3.3%	2.08µM*	-2.4	3.6	2.94µM*
CCC(C)(C(=O)NC1CCCC1)N(Cc1cccs1)C(=O)c1ccccn1 (centres undefined)	-1.8%	2.94µM*	10.4	-14.8	9.2%
C/C(=N/NC(=O)c1cccc(N2CCCC2=O)c1)c1ccncc1	0.2%	5.7%	47.9*	55.1*	68.2%
Cc1ccc2nc(NC(=O)CNS(=O)(=O)c3ccc(Br)s3)sc2c1	8.3%	30.0%	22.4*	15.3	67.3%
Cc1ccnc(NC(=O)COc2ccc(Cl)cc2)n1	0.4%	42.2%	24.8*	40.7	67.1%
O=C1CNCc2[nH]c3ccccc3c2N1c1ccccc1	7.8%	nt	1.1	-3.0	44.4%
Cc1ccnc(NC(=O)c2c(O)c3ccccc3n(C)c2=O)c1	3.4%	-14.6%	50.6*	71.2*	144.5%
C/C(Cl)=C/Cc1c(C)[nH]c2ccc(C)cc2c1=O	-6.7%	11.6%	26.9*	40.9	0.37µM*
N=c1oc2ccc(Br)cc2cc1C(=O)NCc1ccc(F)cc1	-9.5%	2.62µM*	22.6*	8.9	-1.6%
CCc1nc(SCC(=O)c2ccccc2)c2ccccc2n1	2.8%	?	-6.4	-10.9	?
Cc1ccc(Nc2ccc(C(=O)N3CCCC3)cn2)c(C)c1	3.4%	?	-3.8	-6.9	nt
COc1ccc(C(=O)NCC(=O)Nc2ccc(-c3ccccc3)cc2)cc1	16.1%	16.8%	-1.4	26.4	0.0%
COc1ccc2c(=O)c(-c3ccc(OC)c(OC)c3)coc2c1	0.6%	217.2%	24.5*	54.4*	83.6%
O=C(OCC1OC2OC3(CCCCC3)OC2C2OC3(CCCCC3)OC12)c1ccccc1 (centres undefined)	-2.6%	?	0.4	-8.2	?
